In the antibiotic and cytotoxicity screens of Wong et al. (2023):
The campaign covered roughly 39,000 compounds. About 1,500 (3.8%) were called active. Many of the other results were omitted from the sample, so actives are more common in it than they were.

Tested on: HSkMC (human skeletal muscle cells)
Assay: cytotoxicity call (relative viability < 0.9)
Conditions: 10 µM

Row | Structure (SMILES) | cytotoxicity call
1 | C[C@@H]1CN([C@@H](C)CO)C(=O)c2cc(NS(=O)(=O)c3ccc(F)cc3)ccc2O[C@@H](C)CCCCO[C@@H]1CN(C)Cc1ccc(C(=O)O)cc1 | inactive
2 | C[C@@H]1CN([C@@H](C)CO)C(=O)Cc2cc(NC(=O)Nc3ccc(C(F)(F)F)cc3)ccc2O[C@@H]1CN(C)Cc1ccc(Oc2ccccc2)cc1 | active
3 | COc1ccc(NC(=O)Nc2ccc3c(c2)C(=O)N([C@@H](C)CO)C[C@H](C)[C@H](CN(C)Cc2ccc(Cl)c(Cl)c2)O3)cc1 | active
4 | Cc1ccc(S(=O)(=O)Nc2ccc3c(c2)CC(=O)N([C@H](C)CO)C[C@H](C)[C@H](CN(C)CC2CC2)O3)cc1 | inactive
5 | C[C@H]1CCCCO[C@H](CN(C)C(=O)Nc2ccc3c(c2)OCO3)[C@@H](C)CN([C@@H](C)CO)C(=O)c2cc(NS(=O)(=O)c3ccccc3)ccc2O1 | inactive
6 | C[C@H]1CN([C@@H](C)CO)C(=O)c2cc(NC(=O)Nc3ccc(C(F)(F)F)cc3)ccc2O[C@@H]1CN(C)Cc1ccccc1 | inactive
7 | C[C@@H](Nc1nc(=O)cc(F)[nH]1)C(=O)O | inactive
8 | C[C@H](CO)N1C[C@H](C)[C@H](CN(C)C(=O)Nc2ccc(C(F)(F)F)cc2)OCCCC[C@H](C)Oc2ccc(NC(=O)C3CCCCC3)cc2C1=O | inactive
9 | C[C@@H]1CN([C@H](C)CO)C(=O)c2cc(NC(=O)CCCN(C)C)ccc2O[C@@H]1CN(C)C(=O)NC1CCCCC1 | inactive
10 | C[C@@H]1CN([C@H](C)CO)C(=O)Cc2cc(NC(=O)c3ccncc3)ccc2O[C@@H]1CN(C)Cc1ccc(-c2ccccc2)cc1 | active
11 | C[C@H]1CN([C@@H](C)CO)C(=O)c2cc(NC(=O)Nc3ccc(C(F)(F)F)cc3)ccc2O[C@@H]1CN(C)Cc1ccc(Oc2ccccc2)cc1 | inactive
12 | C[C@H](CO)N1C[C@H](C)[C@@H](CN(C)S(=O)(=O)c2ccc(F)cc2)Oc2ccc(NC(=O)Nc3ccc(C(F)(F)F)cc3)cc2C1=O | inactive
13 | C[C@@H]1CN([C@H](C)CO)C(=O)c2c(c3ccccc3n2C)-c2ccccc2CO[C@@H]1CN(C)C(=O)[C@H](C)c1ccccc1 | active
14 | C[C@@H]1CCCCO[C@@H](CN(C)Cc2ccc(C(=O)O)cc2)[C@H](C)CN([C@H](C)CO)C(=O)c2cc(NC(=O)NC3CCCCC3)ccc2O1 | inactive
15 | Cc1noc(C)c1NC(=O)N(C)C[C@@H]1Oc2ccc(NC(=O)NC(C)C)cc2CC(=O)N([C@H](C)CO)C[C@H]1C | inactive
16 | CCS(=O)(=O)N1CC[C@@H]2CO[C@H](CN3CCN(C)CC3)[C@@H]2C1 | inactive
17 | COc1ccncc1-c1ccccc1CN(C(=O)c1ccc(-c2ccc(C#N)cc2)o1)c1ccc(N2CCNCC2)cc1 | active
18 | COc1ccc2c3c(n(c2c1)C)[C@H](CO)N(C[C@]13CCN(CC1)C(=O)c1ccccc1)C(=O)Nc1ccccc1F | active
19 | COc1ccc(S(=O)(=O)N2c3ccc(Cl)cc3[C@](O)(c3ccccc3Cl)[C@@H]2C(=O)N2CCC[C@H]2C(N)=O)cc1OC | inactive
20 | COc1ccc2c3c([nH]c2c1)[C@@H](CO)N(CC1CCCCC1)C[C@]13CCN(CC1)C(=O)Nc1cccc(c1)F | active
21 | COc1ccc(NC(=O)Nc2cccc3c2O[C@H](CN(C)Cc2ccc(C(F)(F)F)cc2)[C@@H](C)CN([C@@H](C)CO)C3=O)cc1 | inactive

Row | Structure (SMILES) | cytotoxicity call
22 | C[n+]1cc2c3c(ccc2c2ccc4cc5c(cc4c21)OCO5)OCO3.[Cl-] | active
23 | C[C@H]1CN([C@@H](C)CO)C(=O)Cc2cc(NC(=O)Nc3ccc(C(F)(F)F)cc3)ccc2O[C@H]1CN(C)Cc1ccccc1 | active
24 | Cc1noc(C)c1NC(=O)Nc1ccc2c(c1)CC(=O)N([C@H](C)CO)C[C@H](C)[C@H](CN(C)Cc1ccc(C(F)(F)F)cc1)O2 | inactive
25 | CC(C)NC(=O)N(C)C[C@@H]1OCCCC[C@@H](C)Oc2ccc(NC(=O)Nc3ccc(C(F)(F)F)cc3)cc2C(=O)N([C@@H](C)CO)C[C@@H]1C | inactive
26 | CNC(=O)C[C@@H]1CC[C@@H]2[C@H](COC[C@H](O)CN2C(=O)Nc2cccc(OC)c2)O1 | inactive
27 | C[C@@H]1CCCCO[C@H](CN(C)S(C)(=O)=O)[C@H](C)CN([C@@H](C)CO)C(=O)c2cc(NS(=O)(=O)c3cn(C)cn3)ccc2O1 | inactive
28 | COc1ccc(S(=O)(=O)N(C)C[C@@H]2Oc3ccc(NC(=O)NC(C)C)cc3CC(=O)N([C@H](C)CO)C[C@@H]2C)cc1 | inactive
29 | C[C@@H]1CCCCO[C@@H](CN(C)S(=O)(=O)c2cn(C)cn2)[C@@H](C)CN([C@@H](C)CO)C(=O)c2cc(NC(=O)Nc3ccc(C(F)(F)F)cc3)ccc2O1 | inactive
30 | C[C@H](CO)N1C[C@H](C)[C@@H](CN(C)Cc2ccc(C(F)(F)F)cc2)OCCCC[C@H](C)Oc2ccc(NC(=O)Nc3ccccc3)cc2C1=O | inactive
31 | C[C@H]1CN([C@@H](C)CO)C(=O)Cc2cc(NC(=O)Nc3ccc(C(F)(F)F)cc3)ccc2O[C@H]1CN(C)C(=O)Nc1cccc2ccccc12 | inactive
32 | C[C@@H]1CCCCO[C@H](CN(C)C(=O)c2ccccc2)[C@H](C)CN([C@@H](C)CO)C(=O)c2cc(NS(=O)(=O)c3ccccc3)ccc2O1 | inactive
33 | Cc1ccc(S(=O)(=O)Nc2ccc3c(c2)C(=O)N([C@@H](C)CO)C[C@H](C)[C@H](CN(C)C(=O)Nc2ccccc2)OCCCC[C@H](C)O3)cc1 | inactive
34 | C[C@H]1CN([C@@H](C)CO)C(=O)Cc2cc(NC(=O)Cc3cn(C)c4ccccc34)ccc2O[C@@H]1CN(C)Cc1ccc(C(F)(F)F)cc1 | active
35 | CC[C@@H]1OC(=O)[C@H](C)[C@@H](O[C@H]2C[C@@](C)(OC)[C@@H](O)[C@H](C)O2)[C@H](C)[C@@H](O[C@@H]2O[C@H](C)C[C@H](N(C)C)[C@H]2O)[C@](C)(O)C[C@@H](C)/C(=N\OCOCCOC)[C@H](C)[C@@H](O)[C@]1(C)O | inactive
36 | C[C@@H]1CN([C@H](C)CO)C(=O)c2cc(NC(=O)Nc3ccc(C(F)(F)F)cc3)ccc2O[C@@H](C)CCCCO[C@@H]1CN(C)C(=O)NC1CCCCC1 | inactive
37 | C[C@H]1CN([C@@H](C)CO)C(=O)c2cc(NC(=O)Nc3ccc(C(F)(F)F)cc3)ccc2O[C@H]1CN(C)Cc1ccc(-c2ccccc2)cc1 | active
38 | Cc1noc(C)c1NC(=O)Nc1cccc2c1O[C@@H](CN(C)S(=O)(=O)c1ccccc1)[C@@H](C)CN([C@H](C)CO)C2=O | inactive
39 | COCC(=O)Nc1ccc2c(c1)C(=O)N(C)C[C@H](OC)[C@@H](C)CN(Cc1ccccc1OC)[C@H](C)CO2 | inactive
40 | C[C@H]1CN([C@@H](C)CO)C(=O)Cc2cc(NC(=O)Nc3ccc(C(F)(F)F)cc3)ccc2O[C@@H]1CN(C)Cc1ccc2c(c1)OCO2 | inactive
41 | C[C@@H]1CN([C@H](C)CO)C(=O)c2cc(NC(=O)Nc3ccccc3)ccc2O[C@H]1CN(C)Cc1ccc(Cl)c(Cl)c1 | inactive
42 | O=c1ccoc2cc(O)c([C@H]3O[C@H](CO)[C@@H](O)[C@H](O)[C@@H]3O)c(O)c12 | inactive

Row | Structure (SMILES) | cytotoxicity call
43 | CCC(=O)Nc1ccc2c(c1)C(=O)N(C)C[C@@H](OC)[C@H](C)CN(C(=O)CN1CCOCC1)[C@H](C)CO2 | inactive
44 | C[C@H](CO)N1C[C@H](C)[C@H](CN(C)S(=O)(=O)c2ccccc2F)Oc2cc(C#Cc3ccccc3)ccc2S1(=O)=O | inactive
45 | C[C@H](CO)N1C[C@H](C)[C@H](CN(C)Cc2ccc3c(c2)OCO3)OCCCC[C@H](C)Oc2ccc(NC(=O)Cc3ccccc3)cc2C1=O | inactive
46 | C[C@@H]1CN([C@H](C)CO)C(=O)c2cc(NC(=O)Nc3ccc(C(F)(F)F)cc3)ccc2O[C@@H]1CN(C)Cc1ccc(C(F)(F)F)cc1 | active
47 | COc1ccc(NC(=O)Nc2ccc3c(c2)C(=O)N([C@@H](C)CO)C[C@H](C)[C@@H](CN(C)Cc2ccc(C(=O)O)cc2)OCCCC[C@@H](C)O3)cc1 | inactive
48 | COc1ccc(NC(=O)N(C)C[C@H]2OCCCC[C@H](C)Oc3ccc(NC(=O)C4CCCCC4)cc3C(=O)N([C@@H](C)CO)C[C@H]2C)cc1 | inactive
49 | C[C@@H]1CN([C@H](C)CO)C(=O)c2cccc(NC(=O)Nc3ccccc3)c2O[C@@H]1CN(C)C(=O)Nc1cccc2ccccc12 | inactive
50 | C[C@H](CO)N1C[C@H](C)[C@@H](CN(C)C(=O)Nc2ccccc2)Oc2ccc(NC(=O)Nc3ccc(C(F)(F)F)cc3)cc2C1=O | inactive
51 | COc1ccccc1CNC(=O)C[C@H]1CC[C@H]2[C@@H](COC[C@H](O)CN2C(=O)Nc2ccc(F)cc2)O1 | inactive
52 | CS(=O)(=O)Nc1ccc2c(c1)[C@@H]1C[C@@H](CC(=O)NCc3ccc(-c4ccccc4)cc3)O[C@@H](CO)[C@@H]1O2 | active
53 | NCC1(c2cccs2)CCCC1 | inactive
54 | COc1ccccc1CNC(=O)C[C@H]1C[C@H]2c3cc(NC(=O)NC4CCCC4)ccc3O[C@H]2[C@H](CO)O1 | inactive
55 | COCC(=O)N1CC[C@]2(CC1)CN([C@@H](CO)c1c2c2ccc(cc2n1C)OC)C(=O)CN1CCOCC1 | inactive
56 | C[C@@H]1CN([C@H](C)CO)C(=O)c2cc(NC(=O)Nc3ccc(F)cc3)ccc2O[C@@H](C)CCCCO[C@H]1CN(C)Cc1ccc(Cl)c(Cl)c1 | active
57 | C[C@@H]1CN([C@H](C)CO)C(=O)c2cc(NC(=O)Nc3ccc4c(c3)OCO4)ccc2O[C@@H]1CN(C)C(=O)Nc1cccc2ccccc12 | active
58 | C[C@@H]1CCCCO[C@H](CN(C)C(=O)Nc2ccc(C(F)(F)F)cc2)[C@H](C)CN([C@H](C)CO)C(=O)c2cc(N(C)C)ccc2O1 | inactive
59 | C[C@H](CO)N1C[C@H](C)[C@H](CN(C)CC2CCCCC2)OCCCC[C@H](C)Oc2ccc(NC(=O)c3ccncc3)cc2C1=O | inactive
60 | C[C@H]1CN([C@@H](C)CO)C(=O)c2cc(NC(=O)c3ccncc3)ccc2O[C@H]1CN(C)Cc1ccncc1 | inactive
61 | C[C@H](CO)N1C[C@H](C)[C@H](CN(C)Cc2ccc(Cl)c(Cl)c2)OCCCC[C@H](C)Oc2ccc(NS(=O)(=O)c3ccc(F)cc3)cc2C1=O | active
62 | O=C(CCCN1CCC(O)(c2ccc(Br)cc2)CC1)c1ccc(F)cc1 | inactive
